The subject of experiment [1] is PRMT1 (protein arginine N-methyltransferase 1). Put plainly: small molecules binding arginine methyltransferase PRMT1 – biochemical, small-molecule microarray, 635 nm fluorescence, primary screen (AID 1088).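 Further: binding of Prmt1 protein to compounds spotted on small-molecule microarray slides.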 To be noted: higher = more signal.
Experiment [2] is described as follows: growth effects on S. cerevisiae YJM789 – YJM789 clinical isolate, OD600, 24 h, basal, primary screen (AID 1089).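 Further: growth of clinical yeast isolate S. cerevisiae YJM 789 seeded 1000 cells per well; test concentration not given here.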 To be noted: higher = more signal, called active from +8 up or from −8 down.
Experiment [3] is described as follows: S. pombe growth modifiers, basal conditions – strain 972, OD600, 24 h, no modulator, primary screen (AID 1090).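 Further: basal condition with compound alone and no growth modifier present; test concentration not given here.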 To be noted: S. pombe 972 growth, higher = more signal, called active from +8 up or from −8 down.
The nature of experiment [4]: budding yeast growth modifiers under rapamycin – strain BY4716, OD600, 96 h, primary screen (AID 1091). Further: test concentration not given here. The conditions noted are these: S. cerevisiae BY4716 + rapamycin, higher = more signal, called active from +8 up or from −8 down.
Experiment [5] has as its target Torsin-1A-interacting protein 2 (Homo sapiens) (UniProt Q8NFQ8). Put plainly: small molecules binding lysate-expressed LULL1 – cell lysate, human LULL1 lysate, 635/667 nm fluorescence, primary screen (AID 1092).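 Further: probe is lysate of COS7 cells overexpressing human LULL1; score merges per-feature 667 nm fluorescence with signal-to-noise.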 The conditions noted are these: small-molecule microarray, hLULL1 lysate binding, 635 nm fluorescence; higher = more signal.
Experiment [6] is described as follows: optical density change of DRC41 E. coli – strain DRC41, OD650, 24 h, E. coli filamentation project, primary screen (AID 1093).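 Further: MC1000 strain lacking acrAB efflux and sulA so SOS filamentation is blocked; test concentration not given here.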 To be noted: E. coli DRC41 growth, higher = more signal, called active from +8 up or from −8 down.
The nature of experiment [7]: probe aLefty2 binding to arrayed compounds – biochemical, biotinylated probe, 635/667 nm fluorescence, primary screen (AID 1094).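 Further: score merges spot fluorescence near 667 nm with spot signal-to-noise ratio.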 To be noted: small-molecule microarray, higher = more signal.
Experiment [8] relates to Noggin (protein binding on small-molecule microarray). Put plainly: small molecules binding Noggin protein – biochemical, 635/667 nm fluorescence, primary screen (AID 1095).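 Further: score merges 667 nm feature fluorescence with signal to noise over triplicate slides.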 To be noted: 635 nm fluorescence, higher = more signal.
The target of experiment [9] is Neurogenic locus notch homolog protein 3 (Homo sapiens) (UniProt Q9UM47). Put plainly: small molecules binding NOTCH3 protein – biochemical, 635/667 nm fluorescence, primary screen (AID 1096). To be noted: small-molecule microarray, 635 nm fluorescence, higher = more signal.
Sequence of Neurogenic locus notch homolog protein 3 (Homo sapiens) (Q9UM47 whole entry, looked up): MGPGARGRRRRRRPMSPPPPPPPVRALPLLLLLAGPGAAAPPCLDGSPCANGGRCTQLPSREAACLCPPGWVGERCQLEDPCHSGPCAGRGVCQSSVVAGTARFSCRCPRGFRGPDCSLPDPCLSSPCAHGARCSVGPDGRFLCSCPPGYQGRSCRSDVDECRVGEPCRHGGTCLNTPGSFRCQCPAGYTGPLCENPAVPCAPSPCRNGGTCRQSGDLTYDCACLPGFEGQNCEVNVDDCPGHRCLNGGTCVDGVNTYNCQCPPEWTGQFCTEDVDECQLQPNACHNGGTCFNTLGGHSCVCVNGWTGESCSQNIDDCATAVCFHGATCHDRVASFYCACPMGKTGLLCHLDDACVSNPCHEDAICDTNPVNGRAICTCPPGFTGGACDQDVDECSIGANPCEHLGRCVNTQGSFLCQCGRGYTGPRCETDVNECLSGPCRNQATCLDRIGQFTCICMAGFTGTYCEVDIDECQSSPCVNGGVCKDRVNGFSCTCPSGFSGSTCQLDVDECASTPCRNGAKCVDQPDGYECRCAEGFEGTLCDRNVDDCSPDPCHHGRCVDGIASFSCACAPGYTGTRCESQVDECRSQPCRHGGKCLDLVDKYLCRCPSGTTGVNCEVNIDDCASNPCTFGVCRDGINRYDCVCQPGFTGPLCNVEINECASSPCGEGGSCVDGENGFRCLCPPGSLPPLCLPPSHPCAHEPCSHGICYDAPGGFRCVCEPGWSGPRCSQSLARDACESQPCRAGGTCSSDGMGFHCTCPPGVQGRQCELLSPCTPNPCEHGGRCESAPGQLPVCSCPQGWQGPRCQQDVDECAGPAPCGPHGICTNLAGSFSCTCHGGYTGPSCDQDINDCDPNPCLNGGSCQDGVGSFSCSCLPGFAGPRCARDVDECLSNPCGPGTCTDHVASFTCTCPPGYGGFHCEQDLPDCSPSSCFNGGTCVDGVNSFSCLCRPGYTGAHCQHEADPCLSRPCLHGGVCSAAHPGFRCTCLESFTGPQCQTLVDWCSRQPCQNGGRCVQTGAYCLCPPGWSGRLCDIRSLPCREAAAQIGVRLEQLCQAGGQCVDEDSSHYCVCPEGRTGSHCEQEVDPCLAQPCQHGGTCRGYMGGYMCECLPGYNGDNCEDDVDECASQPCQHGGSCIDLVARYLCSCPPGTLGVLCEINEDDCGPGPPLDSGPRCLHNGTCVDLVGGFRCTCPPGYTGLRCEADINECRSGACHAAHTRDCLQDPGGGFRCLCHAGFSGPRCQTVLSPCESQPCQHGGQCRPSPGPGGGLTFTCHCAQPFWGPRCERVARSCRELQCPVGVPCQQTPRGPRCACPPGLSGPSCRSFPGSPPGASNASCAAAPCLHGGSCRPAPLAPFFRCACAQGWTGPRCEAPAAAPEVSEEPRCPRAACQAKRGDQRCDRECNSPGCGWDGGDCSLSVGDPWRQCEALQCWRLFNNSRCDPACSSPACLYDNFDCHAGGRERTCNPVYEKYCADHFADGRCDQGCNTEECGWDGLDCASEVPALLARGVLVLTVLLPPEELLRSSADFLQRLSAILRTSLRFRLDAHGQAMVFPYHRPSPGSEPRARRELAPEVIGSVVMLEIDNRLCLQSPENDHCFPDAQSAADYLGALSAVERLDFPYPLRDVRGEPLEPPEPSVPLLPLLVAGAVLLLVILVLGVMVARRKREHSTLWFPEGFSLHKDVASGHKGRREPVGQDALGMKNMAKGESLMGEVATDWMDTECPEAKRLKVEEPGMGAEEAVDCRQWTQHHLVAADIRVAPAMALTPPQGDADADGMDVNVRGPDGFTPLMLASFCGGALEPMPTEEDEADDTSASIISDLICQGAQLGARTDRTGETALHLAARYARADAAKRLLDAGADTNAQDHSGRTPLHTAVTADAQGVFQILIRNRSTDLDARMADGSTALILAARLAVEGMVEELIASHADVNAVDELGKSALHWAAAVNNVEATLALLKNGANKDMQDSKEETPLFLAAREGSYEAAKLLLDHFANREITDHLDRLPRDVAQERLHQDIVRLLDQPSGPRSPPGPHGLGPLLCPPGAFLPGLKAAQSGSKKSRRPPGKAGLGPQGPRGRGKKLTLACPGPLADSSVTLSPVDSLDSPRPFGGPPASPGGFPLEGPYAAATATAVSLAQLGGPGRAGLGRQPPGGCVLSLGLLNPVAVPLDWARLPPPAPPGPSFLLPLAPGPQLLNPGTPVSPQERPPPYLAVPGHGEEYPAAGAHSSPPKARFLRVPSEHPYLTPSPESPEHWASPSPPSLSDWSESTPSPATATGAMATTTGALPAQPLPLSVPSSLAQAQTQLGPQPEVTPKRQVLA
Experiment [10] is described as follows: probe aEGFR binding to arrayed compounds – biochemical, biotinylated probe, 635/667 nm fluorescence, primary screen (AID 1097).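 Further: probe is a biotinylated anti-EGFR antibody binding compounds printed on slides; score combines fluorescence near 667 nm and signal to noise of each spot.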 The conditions noted are these: small-molecule microarray, higher = more signal.
The subject of experiment [11] is Plasmodium falciparum Sir2 (PF13_0152, Sir2A). The experiment in a line: Plasmodium falciparum Sir2A binding compounds – biochemical, small-molecule microarray, 635 nm fluorescence, primary screen (AID 1098).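 Further: score merges spot fluorescence intensity with its signal-to-noise ratio.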 To be noted: fluorescence 635 nm, higher = more signal.
Experiment [12] can be described thus: probe aDKK1 binding to arrayed compounds – biochemical, biotinylated probe, 635/667 nm fluorescence, primary screen (AID 1099).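 Further: score merges 667nm spot fluorescence with signal to noise across triplicate slides; reference of the scale not given here.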 The conditions noted are these: small-molecule microarray, higher = more signal.
A short description of experiment [13]: probe aCHRDL2 binding to arrayed compounds – biochemical, biotinylated probe, 635/667 nm fluorescence, primary screen (AID 1100). The conditions noted are these: small-molecule microarray, higher = more signal.
Experiment [14] in a line: change in splice reporter luminescence, either direction, cell-based, HEK293, spliceosome inhibition project, primary screen (AID 1101).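 Further: HEK293 cells carrying a splicing-competent luciferase reporter gene; test concentration not given here.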 The conditions noted are these: HEK293 splicing luciferase reporter, 24 h, higher = more signal, called active from +8 up or from −8 down.
In experiment [15] the target is Fibroblast growth factor 10 (Homo sapiens) (UniProt O15520). The experiment in a line: compounds binding fibroblast growth factor 10 – biochemical, small-molecule microarray, 635 nm fluorescence, primary screen (AID 1102). The conditions noted are these: FGF10 binding, fluorescence 635 nm, higher = more signal.
Sequence of Fibroblast growth factor 10 (Homo sapiens) (O15520 whole entry, looked up): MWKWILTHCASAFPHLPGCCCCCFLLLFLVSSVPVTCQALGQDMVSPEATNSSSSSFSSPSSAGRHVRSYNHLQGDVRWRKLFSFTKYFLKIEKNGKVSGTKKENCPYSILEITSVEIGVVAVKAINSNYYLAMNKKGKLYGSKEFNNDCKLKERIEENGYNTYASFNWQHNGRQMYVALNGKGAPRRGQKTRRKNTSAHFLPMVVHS
The test system of experiment [16] is glycogen synthase kinase-3 (GSK3A per assay name; protocol says GSK3B). The experiment in a line: compounds binding glycogen synthase kinase-3 – biochemical, small-molecule microarray, 635 nm fluorescence, GSK3A, primary screen (AID 1103). Further: the record names both GSK3A and GSK3B. The conditions noted are these: fluorescence 635 nm, higher = more signal.
The target of experiment [17] is Epidermal growth factor receptor (Homo sapiens) (UniProt P00533). The experiment in a line: compounds binding epidermal growth factor receptor – biochemical, small-molecule microarray, 635 nm fluorescence, primary screen (AID 1104).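 Further: score merges 667 nm emission intensity with spot signal to noise over triplicate slides.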 To be noted: EGFR binding, higher = more signal.
Sequence of Epidermal growth factor receptor (Homo sapiens) (P00533 whole entry, looked up): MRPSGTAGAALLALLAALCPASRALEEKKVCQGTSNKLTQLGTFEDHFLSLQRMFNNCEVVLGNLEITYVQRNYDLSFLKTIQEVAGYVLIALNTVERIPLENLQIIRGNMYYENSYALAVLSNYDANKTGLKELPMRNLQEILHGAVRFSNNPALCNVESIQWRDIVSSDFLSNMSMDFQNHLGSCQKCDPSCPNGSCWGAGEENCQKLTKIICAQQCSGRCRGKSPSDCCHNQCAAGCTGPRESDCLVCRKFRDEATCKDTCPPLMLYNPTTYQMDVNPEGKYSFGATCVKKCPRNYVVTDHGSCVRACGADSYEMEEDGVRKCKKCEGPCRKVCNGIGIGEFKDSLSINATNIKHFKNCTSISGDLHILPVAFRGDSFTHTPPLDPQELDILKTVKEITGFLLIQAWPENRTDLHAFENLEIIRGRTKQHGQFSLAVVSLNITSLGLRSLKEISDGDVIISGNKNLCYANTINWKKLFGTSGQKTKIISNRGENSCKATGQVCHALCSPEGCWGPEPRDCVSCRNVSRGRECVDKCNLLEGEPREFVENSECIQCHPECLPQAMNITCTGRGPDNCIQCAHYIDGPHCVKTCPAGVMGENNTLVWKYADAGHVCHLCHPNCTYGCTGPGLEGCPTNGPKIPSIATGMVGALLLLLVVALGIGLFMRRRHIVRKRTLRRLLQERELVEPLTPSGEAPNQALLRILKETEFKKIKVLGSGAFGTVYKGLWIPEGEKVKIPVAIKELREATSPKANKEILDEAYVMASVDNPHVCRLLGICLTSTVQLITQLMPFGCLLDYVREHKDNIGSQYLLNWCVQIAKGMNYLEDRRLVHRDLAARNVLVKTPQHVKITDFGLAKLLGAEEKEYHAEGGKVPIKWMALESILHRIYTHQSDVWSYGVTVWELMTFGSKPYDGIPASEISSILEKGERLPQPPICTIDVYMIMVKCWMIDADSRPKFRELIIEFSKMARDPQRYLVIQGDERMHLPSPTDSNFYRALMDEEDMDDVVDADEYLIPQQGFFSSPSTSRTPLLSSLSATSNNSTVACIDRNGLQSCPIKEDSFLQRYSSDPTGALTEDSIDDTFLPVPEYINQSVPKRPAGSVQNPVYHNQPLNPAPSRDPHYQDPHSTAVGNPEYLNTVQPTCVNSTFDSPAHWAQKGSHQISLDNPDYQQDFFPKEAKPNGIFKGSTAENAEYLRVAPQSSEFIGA
For experiment [18], the target named is Follistatin-related protein 3 (Homo sapiens) (UniProt O95633). The experiment in a line: compounds binding follistatin-related protein 3 – biochemical, small-molecule microarray, 635 nm fluorescence, primary screen (AID 1105).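 Further: score merges emission near 667 nm and signal to noise per printed spot across three slides.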 The conditions noted are these: FSTL3 binding, higher = more signal.
Sequence of Follistatin-related protein 3 (Homo sapiens) (O95633 whole entry, looked up): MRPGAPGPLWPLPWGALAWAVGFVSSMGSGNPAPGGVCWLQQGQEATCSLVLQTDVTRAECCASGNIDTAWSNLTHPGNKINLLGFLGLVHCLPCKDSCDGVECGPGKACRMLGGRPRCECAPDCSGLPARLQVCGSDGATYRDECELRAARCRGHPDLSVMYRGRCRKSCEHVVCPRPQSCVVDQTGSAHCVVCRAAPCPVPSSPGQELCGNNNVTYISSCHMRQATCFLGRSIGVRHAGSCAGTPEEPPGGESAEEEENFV
Experiment [19] concerns the target Dickkopf-related protein 1 (Homo sapiens) (UniProt O94907). The experiment in a line: small molecules binding DKK1 protein – biochemical, small-molecule microarray, 635 nm fluorescence scan, primary screen (AID 1106).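 Further: score merges emission near 667 nm with signal to noise over three replicate slides.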 The conditions noted are these: higher = more signal.
Experiment [20] concerns Inhibin beta A chain (activin A). Put plainly: small molecules binding activin A – biochemical, small-molecule microarray, 635 nm fluorescence scan, primary screen (AID 1107).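 Further: mouse activin A protein probed at 4.33 µg/mL on printed slides; score merges bound-protein fluorescence near 667 nm with spot signal-to-noise.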 To be noted: INHBA, higher = more signal.

Active and inactive are the calls of the source.

Sequence of Dickkopf-related protein 1 (Homo sapiens) (O94907 whole entry, looked up): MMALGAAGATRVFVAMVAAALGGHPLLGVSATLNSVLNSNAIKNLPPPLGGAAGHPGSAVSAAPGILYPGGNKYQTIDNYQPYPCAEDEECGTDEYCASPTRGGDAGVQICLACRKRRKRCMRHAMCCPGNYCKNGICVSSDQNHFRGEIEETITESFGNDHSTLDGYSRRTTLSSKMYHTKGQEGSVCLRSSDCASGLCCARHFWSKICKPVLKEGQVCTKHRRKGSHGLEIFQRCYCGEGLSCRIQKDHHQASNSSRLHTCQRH
Sequence of Torsin-1A-interacting protein 2 (Homo sapiens) (Q8NFQ8 whole entry, looked up): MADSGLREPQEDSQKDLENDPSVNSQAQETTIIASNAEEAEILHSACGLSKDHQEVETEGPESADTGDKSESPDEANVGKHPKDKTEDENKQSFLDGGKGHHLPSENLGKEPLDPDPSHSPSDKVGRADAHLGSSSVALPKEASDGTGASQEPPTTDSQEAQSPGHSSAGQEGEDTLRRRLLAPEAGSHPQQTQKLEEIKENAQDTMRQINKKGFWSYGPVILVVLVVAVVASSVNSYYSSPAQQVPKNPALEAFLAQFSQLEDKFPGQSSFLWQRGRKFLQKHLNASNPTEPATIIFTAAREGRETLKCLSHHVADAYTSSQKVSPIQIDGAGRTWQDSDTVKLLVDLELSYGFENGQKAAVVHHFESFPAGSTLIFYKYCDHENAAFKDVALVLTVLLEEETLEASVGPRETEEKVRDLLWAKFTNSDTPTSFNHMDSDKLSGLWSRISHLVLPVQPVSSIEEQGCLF

In the case of `COc1ccc(COC(=O)NN=C2C[C@@H](O)[C@@H](O)[C@@H]3[C@@H]4C(=O)N(C5CCCCC5)C(=O)[C@@H]4CC[C@@H]23)cc1`, the composite z-score was 0.35 in [1]; 0.611 in experiment [5]; 0.687 in experiment [7]; 0.159 in experiment [8]; -0.218 in experiment [9]; -0.127 in [10]. Also, the composite z-score in [11] was -0.123; in experiment [12], 0.202; in experiment [13], 1.38; in experiment [15], -0.28; in [16], -0.145; in experiment [17], -0.583. The composite z-score in experiment [18] was -0.248; in experiment [19] it was -0.88; in [20], 0.105. Moreover, the z-score was -0.703 (inactive) in experiment [2]; -1.86 (inactive) in experiment [3]; -0.617 (inactive) in experiment [4]; -1.03 (inactive) in experiment [6]; 0.299 (inactive) in [14].
In the case of `O=C1[C@H]2CCn3c(=O)n(Cc4cc5c(cc4Cl)OCO5)c(=O)n3[C@H]2[C@H](O)[C@@H]2O[C@H]12`, the composite z-score in [1] was -0.0582; in [5], -0.297; in experiment [7], -0.255; in experiment [8], 0.27; in [9], -0.802; in experiment [10], -0.173. The composite z-score in experiment [11] is 0.652; in experiment [12], -0.374; in [13], -0.604; in experiment [15], -0.41; in experiment [16] it was -0.734; in experiment [17], 0.413. For the same compound, the composite z-score in experiment [18] was -0.0989; in [19], 0.552; in [20], 0.73. For the same compound, the z-score is 0.821 (inactive) in experiment [2]; -0.315 (inactive) in [3]; -0.224 (inactive) in experiment [4]; 0.662 (inactive) in experiment [6]; 0.726 (inactive) in experiment [14].
For `O=C1C2=CC[C@H]3C(=O)N(c4ccc(F)cc4F)C(=O)[C@H]3[C@H]2[C@H](O)[C@@H]2O[C@H]12`, the composite z-score in [1] was 0.137; in [5], -0.034; in experiment [7], -0.124; in experiment [8], 0.526; in [9], 0.634; in [10], -0.0967. For the same compound, the composite z-score in experiment [11] was 0.305; in experiment [12], -0.378; in experiment [13], -0.778; in experiment [15] it was 0.472; in experiment [16], 0.578; in experiment [17], 0.347. Moreover, the composite z-score is 0.453 in [18], 0.658 in experiment [19] and -0.172 in [20]. Also, the z-score was -0.892 (inactive) in [2]; 0.151 (inactive) in experiment [3]; 0.0688 (inactive) in [4]; 0.601 (inactive) in experiment [6]; -0.35 (inactive) in experiment [14].
With `COC(=O)CC=C1c2ccccc2[C@H](OC)[C@H]1C`, the composite z-score was -0.32 in experiment [1]; -0.655 in [5]; -0.0732 in experiment [7]; 0.189 in experiment [8]; -0.562 in [9]; -0.0657 in experiment [10]. Also, the composite z-score in experiment [11] was -0.0214; in experiment [12], -0.314; in [13], -0.624; in [15], 0.0785; in experiment [16], -0.234; in experiment [17], 0.33. Further, the composite z-score in experiment [18] worked out at 0.0242; in experiment [19], 0.485; in experiment [20] it was 1.05. The z-score in experiment [2] was 0.649 (inactive); in experiment [3], 0.863 (inactive); in experiment [4], 0.387 (inactive); in experiment [6], 0.194 (inactive); in experiment [14] it was 0.0124 (inactive).
`CCOC(=O)[C@H](Cc1ccccc1)NC(=O)CCC1CC(OC(=O)NCc2cccc3ccccc23)CC2(CCCC(COC(=O)NCC3CCCCC3)O2)O1` (stereo not given in full): the composite z-score is 1.41 in [1]; 1.4 in experiment [5]; -0.117 in experiment [7]; 0.926 in [8]; 1.14 in experiment [9]; -0.0381 in experiment [10]. The composite z-score in experiment [11] is 0.889; in experiment [12] it was -0.21; in experiment [13] it was -0.53; in experiment [15], 0.781; in experiment [16], 0.805; in experiment [17], 0.604. Besides, the composite z-score in experiment [18] stood at 0.872; in experiment [19] it was 0.795; in experiment [20] it was 0.381. The z-score was -0.617 (inactive) in experiment [2]; -0.174 (inactive) in [3]; -0.445 (inactive) in experiment [4]; -0.448 (inactive) in [6]; -0.815 (inactive) in experiment [14].

Source of the values: PubChem BioAssay.
